According to PubChem BioAssay (NCI):
Compounds without any hit were thinned out: in the full panel of roughly 79,000, 15% have a hit. No stated cut-off is given here; in the data, active means growth inhibition above about 70%; inactive means the rest.

Legend:
[1] = NCI Yeast Anticancer Drug Screen. Data for the rad50 strain (AID 155);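 further: 0% = growth of vehicle-only cultures of the same strain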; settings: S. cerevisiae rad50 strain growth inhibition; at 50.0 µM; active compounds read high
Method in brief: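 Readout: growth inhibition relative to vehicle-treated cultures. Compound exposure was carried out in a genetically defined yeast strain deficient in DNA damage repair.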

[2] = NCI Yeast Anticancer Drug Screen. Data for the mec2-1 strain (AID 157); settings: S. cerevisiae mec2-1 strain, at 50.0 µM, active compounds read high
Method in brief: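 mec2-1 yeast strain, carrying an alteration in DNA damage repair or cell cycle control, was exposed to compounds; growth inhibition was measured relative to vehicle-treated controls.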

[3] = NCI Yeast Anticancer Drug Screen. Data for the sgs1 mgt1 strain (AID 161);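 further: 0% = growth of cultures given vehicle only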; settings: S. cerevisiae sgs1 mgt1 strain, at 50.0 µM, active compounds read high
Method in brief: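 This yeast growth screen uses a strain with defined DNA-repair lesions; compound-treated growth is compared with vehicle-treated growth.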

[4] = NCI Yeast Anticancer Drug Screen. Data for the cln2 rad14 strain (AID 165);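 further: 0% = growth equal to vehicle treated cultures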; settings: S. cerevisiae cln2 rad14 strain, at 50.0 µM, active compounds read high
Method in brief: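 Yeast carrying cln2 and rad14 alterations (cell cycle control and DNA damage repair) were exposed to compounds. Growth inhibition was measured against vehicle-treated controls.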

[5] = NCI Yeast Anticancer Drug Screen. Data for the bub3 strain (AID 167); settings: S. cerevisiae bub3 mutant strain, at 50.0 µM, active compounds read high
Method in brief: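 Readout: yeast growth inhibition, expressed relative to vehicle-only wells. The test organism is a mutant strain from a panel with lesions in DNA repair or checkpoint genes.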

[6] = NCI Yeast Anticancer Drug Screen. Data for the mlh1 rad18 strain (AID 175); settings: S. cerevisiae mlh1 rad18 strain growth inhibition; at 50.0 µM; active compounds read high
Method in brief: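 Growth inhibition of the yeast strain was measured after compound exposure and expressed relative to vehicle-treated controls. The strain carries defined defects in DNA damage repair.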

Measured: growth inhibition

CC(=O)c1cccc(C)n1
inactive: [1] 29.8% | [2] -6.05% | [3] 22.1% | [4] 18.2% | [5] 10.9% | [6] 36.7%

Clc1cccc2[nH]c(-c3ccncc3)nc12
inactive: [1] -18.1% | [2] -15.1% | [3] -15.4% | [4] -10.8% | [5] 2.95% | [6] -5.75%

CCCNc1ncnc2ncn(C)c12
inactive: [1] 12.4% | [2] -1.6% | [3] -12.9% | [4] 5.05% | [5] 7.35% | [6] 0.35%

COc1cc(C#N)cc(OC)c1
inactive: [1] -17.4% | [2] -16.4% | [3] -26.9% | [4] 3.6% | [5] -12.1% | [6] -5.5%

CC1=C(C(=O)CC(=O)C(=O)NC2C3CC4CC(C3)CC2C4)Sc2ccccc2N1 (stereo unspecified)
inactive: [1] -33.5% | [2] -0.15% | [3] -2.6% | [4] 8.8% | [5] -0.6% | [6] -21%

CNC(=O)c1ccccc1N=NN(C)C
inactive: [1] -0.65% | [2] 19.4% | [3] 4.05% | [4] 13.7% | [5] 15.7% | [6] 40.5%

CC[n+]1ccc(/C=C\c2c(Cl)cccc2Cl)cc1
inactive: [1] -1.45% | [2] -17.6% | [3] 5.65% | [4] 3% | [5] 7.8% | [6] 12.1%

COc1ccc(C=Nc2ccc3c(c2)OCO3)cc1Br
inactive: [1] 16.9% | [2] 16.9% | [3] 11.7% | [4] 14.6% | [5] 9.4% | [6] 19.2%

COc1ccc(C2(C(=O)O)CC(C)=C(C)CC2C(=O)O)cc1 (stereo unspecified)
inactive: [1] -1.45% | [2] -9.05% | [3] -5.25% | [4] 0.6% | [5] -11.7% | [6] 7%

c1ccc(-c2nnnn2-c2ccccc2)cc1
inactive: [1] -0.5% | [2] -2.8% | [3] 7.9% | [4] -7.5% | [5] 5.4% | [6] 17.7%

COc1ccc(/C=N/NC(=O)C(=O)Nc2ccc(Cl)c([N+](=O)[O-])c2)cc1OC
inactive: [1] 2.15% | [2] -20.9% | [3] -0.65% | [4] 2.85% | [5] -4.1% | [6] -6.4%

CC1=NNC(=O)C1
inactive: [1] 4.65% | [2] -0.4% | [3] -8.1% | [4] -14.8% | [5] -3.2% | [6] 2.9%

Cc1oc2ccccc2c(=O)c1Cn1cnc2ccc([N+](=O)[O-])cc21
inactive: [1] -0.45% | [2] 10.3% | [3] 21.5% | [4] 11.8% | [5] 5.85% | [6] 10.1%

O=S(=O)(c1ccccc1)c1cccc2c1NCCC2
inactive: [1] 34.9% | [2] -1.75% | [3] 34.4% | [4] 8.4% | [5] 62.3% | [6] 43.6%

O=C(CCC(O)c1ccccc1)c1ccccc1 (stereo unspecified)
inactive: [1] -13.6% | [2] -12.3% | [3] -9.3% | [4] -10.9% | [5] 0% | [6] 2.35%

COc1ccc(N=Cc2ccc([N+](=O)[O-])cc2)cc1
inactive: [1] 27.9% | [2] 0.75% | [3] 15.2% | [4] -22.4% | [5] 9.9% | [6] 36.1%

Cc1nc(-n2nc(-c3ccccc3)cc2-c2ccccc2)sc1C(/C=C/c1ccc([N+](=O)[O-])cc1)=N/NC(=O)c1ccncc1
inactive: [1] 47.4% | [2] 36.7% | [3] 17.9% | [4] -24.7% | [5] 46.1% | [6] 58.5%

CC(=O)c1ccc(O)c(CN(C2CCCCC2)C2CCCCC2)c1O
inactive: [1] -2.9% | [2] -10.3% | [3] -36.1% | [4] 12.4% | [5] -18% | [6] 4.5%

COc1ccc(/C=C/C(=O)c2ccc3c(c2)OCO3)cc1OC
inactive: [1] -15.6% | [2] -14.8% | [3] -45.1% | [4] -6.65% | [5] -33.7% | [6] -23.5%

CC(C)OC(=O)N1CCCC1
inactive: [1] 12% | [2] 13.8% | [3] 6.05% | [4] -20% | [5] 13.9% | [6] -17.4%

CCN1c2nc3ccccc3nc2N(CC)c2nc3ccccc3nc21
inactive: [1] -30.1% | [2] 12.5% | [3] 23.9% | [4] 6.55% | [5] 3.45% | [6] 5.3%
